According to the supplement of paper PMC4840960:
± gives the standard deviation of the averaged measurements.

Test system: E18 rat cortical neuron-glia co-culture
Assay: fiber score / MBP score (myelination specific beyond OL differentiation) (ratio); higher = more myelination-specific MBP alignment
Details: 5 µM; treatment time: 8 days (DIV5-DIV13)
In short: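 Reported values are fiber score (continuous MBP fiber length per Olig2+ nucleus) divided by MBP score (thresholded MBP area × intensity per Olig2+ nucleus). They come from primary E18 rat cortical co-cultures treated with library compounds at 1 or 5 µM in myelination medium from DIV5 to DIV13, then fixed in 4 % paraformaldehyde, immunostained for MBP and Olig2 with DAPI, and analysed over four 10X fields per well in duplicate wells.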

SMILES | fiber score / MBP score
N[C@@H](Cc1cc(I)c(Oc2ccc(O)c(I)c2)c(I)c1)C(=O)O [Triiodothyronine] | 1.21
Cc1onc(-c2c(Cl)cccc2Cl)c1C(=O)N[C@@H]1C(=O)N2[C@@H]1SC(C)(C)[C@@H]2C(=O)O [Dicloxacillin] | 0.655
CCCC(=O)O[C@]1(C(=O)COC(=O)CC)CC[C@H]2[C@@H]3CCC4=CC(=O)CC[C@]4(C)[C@H]3[C@@H](O)C[C@@]21C [Hydrocortisone buteprate] | 1.22
CC(=O)[C@H]1CC[C@H]2[C@@H]3C[C@H](C)C4=CC(=O)CC[C@]4(C)[C@H]3[C@@H](O)C[C@]12C [Medrysone] | 1.1
CO[C@H]1/C=C/O[C@@]2(C)Oc3c(C)c(O)c4c(O)c(c5c(nc6cc(C)ccn65)c4c3C2=O)NC(=O)/C(C)=C\C=C\[C@H](C)[C@H](O)[C@@H](C)[C@@H](O)[C@@H](C)[C@H](OC(C)=O)[C@@H]1C [Rifaximin] | 0.73
CCN1CCCC1CNC(=O)c1cc(S(N)(=O)=O)ccc1OC (centres undefined) [Sulpiride] | 0.751
CCCCC[C@H](O)/C=C/[C@H]1[C@H](O)CC(=O)[C@@H]1CCCCCCC(=O)O [Alprostadil] | 0.695
Oc1ccc(/C=C/c2cc(O)cc(O)c2)cc1 [Resveratrol] | 0.685
Clc1ccc2c(c1)C(N1CCNCC1)=Nc1ccccc1O2 [Amoxapine] | 0.185
C[C@]12C=CC(=O)C=C1CC[C@@H]1[C@@H]2[C@@H](O)C[C@@]2(C)[C@H]1CC[C@]2(O)C(=O)COC(=O)CCC(=O)O [Prednisolone hemisuccinate] | 1.08
CN/C(=N\CCSCc1nc[nH]c1C)NC#N [Cimetidine] | 0.823
C[n+]1ccccc1C=NO [Pralidoxime] | 1.12
O=[N+]([O-])c1cccc2cn[nH]c12 [7-Nitroindazole] | 0.753
NS(=O)(=O)c1cc2c(cc1C(F)(F)F)NCNS2(=O)=O [Hydroflumethiazide] | 0.763
Cc1[nH]c(=O)c(C#N)cc1-c1ccncc1 [Milrinone] | 0.504
CC(COc1ccccc1)NC(C)C(O)c1ccc(O)cc1 (centres undefined) [Isoxsuprine] | 0.841
CN1CCCC(n2nc(Cc3ccc(Cl)cc3)c3ccccc3c2=O)CC1 (centres undefined) [Azelastine] | 0.855
O=C(O)c1cc(/N=N/c2ccc(S(=O)(=O)Nc3ccccn3)cc2)ccc1O [Sulfasalazine] | 1.17
CNNCc1ccc(C(=O)NC(C)C)cc1 [Procarbazine] | 1.09
NC[C@H](O)c1ccc(O)c(O)c1 [Norepinephrine] | 0.756

SMILES | fiber score / MBP score
CCC1(c2ccccc2)C(=O)NCNC1=O [Primidone] | 1.03
O=c1cnn([C@@H]2O[C@H](CO)[C@@H](O)[C@H]2O)c(=O)[nH]1 [Azauridine] | 0.453
Nc1nc(=O)c2nc(CNc3ccc(C(=O)N[C@@H](CCC(=O)O)C(=O)O)cc3)cnc2[nH]1 [Folic acid] | 0.627
O=C1CC2(CCCC2)CC(=O)N1CCNCC1COc2ccccc2O1 (centres undefined) [Binospirone] | 0.49
CN(C)[C@@H]1C(O)=C(C(N)=O)C(=O)[C@@]2(O)C(O)=C3C(=O)c4c(O)cccc4[C@@](C)(O)[C@H]3[C@H](O)[C@@H]12 [Oxytetracycline] | 0.668
CC(=O)N1CCN(c2ccc(OCC3COC(Cn4ccnc4)(c4ccc(Cl)cc4Cl)O3)cc2)CC1 (centres undefined) [Ketoconazole] | 0.267
O=C(O[C@@H]1C[C@@H]2C[C@H]3C[C@H](C1)N2CC3=O)c1c[nH]c2ccccc12 [Dolasetron] | 0.701
C[C@@H]1C[C@H]2[C@@H]3CCC4=CC(=O)C=C[C@]4(C)[C@@]3(F)[C@@H](O)C[C@]2(C)[C@@]1(O)C(=O)CO [Dexamethazone] | 0.845
Cc1ccccc1C(OCCN(C)C)c1ccccc1 (centres undefined) [Orphenadrine] | 0.896 ± 0.071
CC(=O)OCC(=O)[C@@]1(O)CC[C@H]2[C@@H]3CCC4=CC(=O)C=C[C@]4(C)[C@H]3[C@@H](O)C[C@@]21C [Prednisolone acetate] | 0.704
CC12CC3CC(C)(C1)CC(N)(C3)C2 [Memantine] | 0.838 ± 0.13
CCCNC(C)C(=O)Nc1ccccc1C (centres undefined) [Prilocaine] | 1.1
CCOC(=O)OC(C)OC1=C(C(=O)Nc2ccccn2)N(C)S(=O)(=O)c2ccccc21 (centres undefined) [Ampiroxicam] | 1.01
CCOC(=O)N1CCC(=C2c3ccc(Cl)cc3CCc3cccnc32)CC1 [Loratadine] | 0.575
CCCC(CCC)C(=O)O [Valproic Acid] | 0.944
CC1COc2c(N3CCN(C)CC3)c(F)cc3c(=O)c(C(=O)O)cn1c23 (centres undefined) [Ofloxacin] | 0.784 ± 0.19
CCc1cc(C(N)=S)ccn1 [Ethionamide] | 1.1
COC(=O)C1=C(C)NC(C)=C(C(=O)OC2CCCN(Cc3ccccc3)C2)C1c1cccc([N+](=O)[O-])c1 (centres undefined) [Benidipine] | 0.892
O=C(O[C@H]1[C@H](Oc2ccccc2COC(=O)C2(O)C=CCCC2=O)O[C@H](CO)[C@@H](O)[C@@H]1O)c1ccccc1 (some centres undefined) [Tremulacin] | 2.76
